# Experimental data as given in PubChem BioAssay (NCI).
# This is part of a sample that, as a whole, favours compounds with a hit. Of some 83,000 tested, about 20% had one in any assay.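 Growth was measured after 48 h exposure to one concentration of compound in 96-well plates. Values under 10 count as active.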 Calls of active or inactive are those of the source.
# Test system: NCI-H23 lung
# Experiment: NCI-60 one-dose screen, 48 h (100 = growth as untreated, 0 = no growth, -100 = all killed)
# Conditions: 10 µM
row,Structure (SMILES),growth
1,COc1cc(-c2cc(/C=C3\C(=O)Nc4cc(Cl)ccc43)[nH]n2)cc(OC)c1OC,69.7% (inactive)
2,CCCCCCc1cc(N=Nc2ccc(S(=O)(=O)Nc3cc(C)nc(C)n3)cc2)c(O)cc1O,102% (inactive)
3,N#CC1=C(Nc2ccccc2Cl)SC(c2ccccc2O)NC1=O (stereo not drawn),112% (inactive)
4,COc1cc(-c2nc(Nc3nc4ccccc4s3)[nH]c(=O)c2C#N)cc(OC)c1O,105% (inactive)
5,CCCCCCCCCCCCCCCCCCOCC(COCCOCC[N+]1(CCCCCC(=O)[O-])CCCC1)Oc1ncccn1 (stereo not drawn),46.5% (inactive)
6,COc1ccc(C2=NN(C(=O)c3ccc(S(C)(=O)=O)cc3)C(c3ccc(OC)c(OC)c3)C2)c(OC)c1 (stereo not drawn),104% (inactive)
7,COc1ccccc1CNCCCN1C(=O)c2ccc3c4c(ccc(c24)C1=O)C(=O)N(CCCN)C3=O,-34.7% (active)
8,Nc1nc(N)c(NC(=O)CNc2ccc(C(=O)O)cc2)c(N)n1,112% (inactive)
9,c1ccc(CP(Cc2ccccc2)c2ccccc2)cc1,97.9% (inactive)
10,COC(=O)C1(C)Cc2cc(OC(C)=O)c(OC(C)=O)cc2N1 (stereo not drawn),91.5% (inactive)
11,CC(=O)OCc1cc(-c2nc3ccccc3[nH]c2=O)nn1-c1ccc(Cl)cc1,91.5% (inactive)
12,CC(=O)c1nc2ccccc2n1CCN1CCN(C)CC1,46.2% (inactive)
13,COc1ccc(-c2nn(-c3cccc(NC(=O)Nc4ccc(Cl)c(C(F)(F)F)c4)c3)cc2-c2ccncc2)cc1Cl,9.49% (active)
14,COc1cc(C(=O)/C=C/c2cc(-c3cc(OC)c(OC)c(OC)c3)n[nH]2)cc(OC)c1OC,68.4% (inactive)
15,Cc1cccc(NC2=C(C#N)C(=O)NC3(CCCC3)S2)c1,100% (inactive)
16,O=C1/C(=C\c2ccc(F)cc2)CN(C(=O)c2ccccc2)C/C1=C\c1ccc(F)cc1,61.8% (inactive)
17,COc1cc(-c2cc(/C=C3\C(=O)Nc4ccccc43)[nH]n2)cc(OC)c1OC,56% (inactive)
18,COc1cc(/C=C\c2cc(OC)c(OC)c(OC)c2)cc(NS(=O)(=O)c2ccc(Cl)cc2)c1OC,41% (inactive)
19,S=C1SCC(c2ccccc2)S1 (stereo not drawn),113% (inactive)
20,CCN(CC)Cc1cc(Nc2ccnc3cc(Cl)ccc23)ccc1OC,87.8% (inactive)

row,Structure (SMILES),growth
1,COC(=O)C(C(C[N+](=O)[O-])c1ccccc1)=P(c1ccccc1)(c1ccccc1)c1ccccc1 (stereo not drawn),92.4% (inactive)
2,O=S(=O)(NCCCNc1nccc(-c2c(-c3ccc(F)cc3)nc3sccn23)n1)c1ccc2ccccc2c1,66.2% (inactive)
3,CC(=O)N1N=C(c2ccc(Cl)cc2)CC1c1sc(Cl)nc1Cl (stereo not drawn),87.4% (inactive)
4,O=c1[nH]c2ccc(Cl)cc2c2ccccc12,86.6% (inactive)
5,COc1ccc(NC2=NC(C)(CO)CS2)cc1 (stereo not drawn),97.1% (inactive)
6,N#Cc1ncc(Br)c(NC2CCCCCC2)n1,103% (inactive)
7,O=C(Nc1cccc(-n2cc(-c3ccncc3)c(-c3cc(O)cc(Cl)c3)n2)c1)Nc1ccc(Cl)c(C(F)(F)F)c1,10.5% (inactive)
8,Nc1ncn(C2OC(CO)C(O)C2O)c(=O)n1 (stereo not drawn),30.3% (inactive)
9,O=C(Nc1nc(-c2ccccc2Cl)cs1)c1cc(-c2ccc(Cl)cc2)nc2ccc(Cl)cc12,28.8% (inactive)
10,Nc1c(C(=O)Nc2cccc(F)c2)sc2nc3c(cc12)C(=O)CCC3,41.6% (inactive)
11,COc1ccc(-c2cc(/C=C3\C(=O)Nc4ccc(Cl)cc43)[nH]n2)cc1OC,101% (inactive)
12,O=C1CC[C@@H]2CCCC[C@@H]2C1,99.9% (inactive)
13,COc1ccc2c(c1)O/C(=C\c1ccc([N+](=O)[O-])s1)C2=O,5.99% (active)
14,Nc1nc(N)c2c(ccc3nccc32)[nH]1,50% (inactive)
15,Nc1cc2c(cc1Cl)-c1ccc([N+](=O)[O-])cc1/C2=N\O,83.4% (inactive)
16,COc1cc(-c2cc(/C=C/C(=O)c3ccc4c(c3)OCO4)[nH]n2)cc(OC)c1OC,102% (inactive)
17,COc1ccc(Cl)cc1C(=O)Nc1nc2ccc(Cl)cc2s1,90.5% (inactive)
18,Cc1cc2c(C)c3cc(C)c(N)cc3nc2cc1N,17.1% (inactive)
19,O=c1oc2cc(OS(=O)(=O)c3ccccc3)ccc2c2c1CCCCC2,68.4% (inactive)

# Test system: NCI-H226 lung
# Experiment: as above
# Conditions: 10 µM
row,Structure (SMILES),growth
1,COc1cc(-c2cc(/C=C3\C(=O)Nc4cc(Cl)ccc43)[nH]n2)cc(OC)c1OC,50.4% (inactive)
2,CCCCCCc1cc(N=Nc2ccc(S(=O)(=O)Nc3cc(C)nc(C)n3)cc2)c(O)cc1O,98% (inactive)
3,N#CC1=C(Nc2ccccc2Cl)SC(c2ccccc2O)NC1=O (stereo not drawn),120% (inactive)
4,COc1cc(-c2nc(Nc3nc4ccccc4s3)[nH]c(=O)c2C#N)cc(OC)c1O,102% (inactive)
5,CCCCCCCCCCCCCCCCCCOCC(COCCOCC[N+]1(CCCCCC(=O)[O-])CCCC1)Oc1ncccn1 (stereo not drawn),56% (inactive)
6,COc1ccc(C2=NN(C(=O)c3ccc(S(C)(=O)=O)cc3)C(c3ccc(OC)c(OC)c3)C2)c(OC)c1 (stereo not drawn),85.5% (inactive)
7,COc1ccccc1CNCCCN1C(=O)c2ccc3c4c(ccc(c24)C1=O)C(=O)N(CCCN)C3=O,47.3% (inactive)
8,Nc1nc(N)c(NC(=O)CNc2ccc(C(=O)O)cc2)c(N)n1,98% (inactive)
9,c1ccc(CP(Cc2ccccc2)c2ccccc2)cc1,105% (inactive)
10,COC(=O)C1(C)Cc2cc(OC(C)=O)c(OC(C)=O)cc2N1 (stereo not drawn),113% (inactive)
11,CC(=O)OCc1cc(-c2nc3ccccc3[nH]c2=O)nn1-c1ccc(Cl)cc1,93% (inactive)
12,CC(=O)c1nc2ccccc2n1CCN1CCN(C)CC1,90.9% (inactive)
13,COc1ccc(-c2nn(-c3cccc(NC(=O)Nc4ccc(Cl)c(C(F)(F)F)c4)c3)cc2-c2ccncc2)cc1Cl,22.4% (inactive)
14,COc1cc(C(=O)/C=C/c2cc(-c3cc(OC)c(OC)c(OC)c3)n[nH]2)cc(OC)c1OC,36.8% (inactive)
15,Cc1cccc(NC2=C(C#N)C(=O)NC3(CCCC3)S2)c1,96.5% (inactive)
16,O=C1/C(=C\c2ccc(F)cc2)CN(C(=O)c2ccccc2)C/C1=C\c1ccc(F)cc1,36.6% (inactive)
17,COc1cc(-c2cc(/C=C3\C(=O)Nc4ccccc43)[nH]n2)cc(OC)c1OC,66.3% (inactive)
18,COc1cc(/C=C\c2cc(OC)c(OC)c(OC)c2)cc(NS(=O)(=O)c2ccc(Cl)cc2)c1OC,33.9% (inactive)
19,S=C1SCC(c2ccccc2)S1 (stereo not drawn),101% (inactive)
20,CCN(CC)Cc1cc(Nc2ccnc3cc(Cl)ccc23)ccc1OC,105% (inactive)

row,Structure (SMILES),growth
1,COC(=O)C(C(C[N+](=O)[O-])c1ccccc1)=P(c1ccccc1)(c1ccccc1)c1ccccc1 (stereo not drawn),96.6% (inactive)
2,O=S(=O)(NCCCNc1nccc(-c2c(-c3ccc(F)cc3)nc3sccn23)n1)c1ccc2ccccc2c1,57.4% (inactive)
3,CC(=O)N1N=C(c2ccc(Cl)cc2)CC1c1sc(Cl)nc1Cl (stereo not drawn),43.1% (inactive)
4,O=c1[nH]c2ccc(Cl)cc2c2ccccc12,85.1% (inactive)
5,COc1ccc(NC2=NC(C)(CO)CS2)cc1 (stereo not drawn),103% (inactive)
6,N#Cc1ncc(Br)c(NC2CCCCCC2)n1,97.1% (inactive)
7,O=C(Nc1cccc(-n2cc(-c3ccncc3)c(-c3cc(O)cc(Cl)c3)n2)c1)Nc1ccc(Cl)c(C(F)(F)F)c1,41.2% (inactive)
8,Nc1ncn(C2OC(CO)C(O)C2O)c(=O)n1 (stereo not drawn),29% (inactive)
9,O=C(Nc1nc(-c2ccccc2Cl)cs1)c1cc(-c2ccc(Cl)cc2)nc2ccc(Cl)cc12,72.7% (inactive)
10,Nc1c(C(=O)Nc2cccc(F)c2)sc2nc3c(cc12)C(=O)CCC3,64.6% (inactive)
11,COc1ccc(-c2cc(/C=C3\C(=O)Nc4ccc(Cl)cc43)[nH]n2)cc1OC,85.5% (inactive)
12,O=C1CC[C@@H]2CCCC[C@@H]2C1,105% (inactive)
13,COc1ccc2c(c1)O/C(=C\c1ccc([N+](=O)[O-])s1)C2=O,69.9% (inactive)
14,Nc1nc(N)c2c(ccc3nccc32)[nH]1,123% (inactive)
15,Nc1cc2c(cc1Cl)-c1ccc([N+](=O)[O-])cc1/C2=N\O,93.3% (inactive)
16,COc1cc(-c2cc(/C=C/C(=O)c3ccc4c(c3)OCO4)[nH]n2)cc(OC)c1OC,84.6% (inactive)
17,COc1ccc(Cl)cc1C(=O)Nc1nc2ccc(Cl)cc2s1,89.2% (inactive)
18,Cc1cc2c(C)c3cc(C)c(N)cc3nc2cc1N,10.1% (inactive)
19,O=c1oc2cc(OS(=O)(=O)c3ccccc3)ccc2c2c1CCCCC2,59.6% (inactive)
